Assay results taken from the supplement of paper PMC10127200.

The compounds below were run on A549 (assay: Euclidean distance of Cell Painting phenotypic profile (signed KS, 77 features) to DMSO centroid (dimensionless distance); 5 or 10 uM (library dependent); higher = stronger phenotypic change vs DMSO (phenoactivity)). Conditions: 48 h.
How it was run: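 At 10 or 5 uM, as set by the library, and 0.1% DMSO final, compounds were applied for 48 h to five cancer lines and one healthy fibroblast line. Stained cells were imaged confocally at 20X in 9 fields per well, and Harmony extracted 77 features scored as signed Kolmogorov-Smirnov statistics against vehicle wells on the same plate. Profiles underwent plate-position correction, correlation weighting and replicate averaging at the top dose. Phenoactivity is the Euclidean distance from each such profile to the median vehicle profile.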
With `CNC(=O)c1c(C)oc2cc(Oc3ncnc4cc(OC)c(OC)cc34)ccc12` [Fruquintinib] the Euclidean distance was 1.24.
`CCOC(=O)N[C@@H]1CC[C@@H]2[C@@H](C1)C[C@H]1C(=O)O[C@H](C)[C@H]1[C@H]2/C=C/c1ccc(-c2cccc(F)c2)cn1` [Vorapaxar] gave an Euclidean distance of 1.29.
In the case of `CC(C)(C)CC(C)(C)c1ccc(O)c(Cc2ccc(Cl)cc2Cl)c1` [Clofoctol], the Euclidean distance is reported as 1.84.
`COc1ccc2cc1Oc1ccc(cc1)C[C@H]1c3cc(c(OC)cc3CCN1C)Oc1c(OC)c(OC)cc3c1[C@H](C2)N(C)CC3` [Tetrandrine] was tested, and the Euclidean distance was 4.1.
In the case of `CNC(=O)c1cc(COc2nnc(Nc3ccc(Cl)cc3)c3ccoc23)ccn1` [Telatinib], the Euclidean distance is reported as 0.814.
Work on `CC(C)Oc1ccc(-c2nn([C@@H](C)c3oc4ccc(F)cc4c(=O)c3-c3cccc(F)c3)c3ncnc(N)c23)cc1F` [umbralisib (TGR-1202)] yielded an Euclidean distance of 1.14.
`C=CC(=O)N1CC/C(=C\c2ccc(F)c([N+](=O)[O-])c2)C(=O)/C(=C/c2ccc(F)c([N+](=O)[O-])c2)C1` gave an Euclidean distance of 5.03.
`NC(=O)c1nc(F)cnc1O` [Favipiravir (T-705)] was tested, and the Euclidean distance was 0.513.
`Cn1ccnc1S` [Methimazole] was tested, and the Euclidean distance was 1.61.
`CCCCCCCCCC(=O)N[C@@H](Cc1c[nH]c2ccccc12)C(=O)N[C@H](CC(N)=O)C(=O)N[C@@H](CC(=O)O)C(=O)N[C@@H]1C(=O)NCC(=O)N[C@@H](CCCN)C(=O)N[C@@H](CC(=O)O)C(=O)N[C@H](C)C(=O)N[C@@H](CC(=O)O)C(=O)NCC(=O)N[C@H](CO)C(=O)N[C@@H]([C@H](C)CC(=O)O)C(=O)N[C@@H](CC(=O)c2ccccc2N)C(=O)O[C@@H]1C` [Daptomycin] was tested, and the Euclidean distance was 0.544.
